Residual activity data for seven molecules are collected here from ChEMBL document CHEMBL2218924, “A broad activity screen in support of a chemogenomic map for kinase signalling research and drug discovery” (Biochem J, 2013).

The target in experiment [1] is Insulin receptor (Homo sapiens) (UniProt P06213). The note with it: at 10 µM.
The target is the same in experiment [2]. The following applies: at 1 µM.
For experiment [3] the target is unchanged. The following applies: at 10 µM. The source holds these as a separate data set.
Experiment [4] has as its target Interleukin-1 receptor-associated kinase 1 (Homo sapiens) (UniProt P51617). The following applies: at 1 µM.
Experiment [5] has the same target. The note with it: at 10 µM.
Experiment [6] has as its target T1, Interleukin-1 receptor-associated kinase 4 (Homo sapiens) (UniProt Q9NWZ3).
T1 sequence (whole entry): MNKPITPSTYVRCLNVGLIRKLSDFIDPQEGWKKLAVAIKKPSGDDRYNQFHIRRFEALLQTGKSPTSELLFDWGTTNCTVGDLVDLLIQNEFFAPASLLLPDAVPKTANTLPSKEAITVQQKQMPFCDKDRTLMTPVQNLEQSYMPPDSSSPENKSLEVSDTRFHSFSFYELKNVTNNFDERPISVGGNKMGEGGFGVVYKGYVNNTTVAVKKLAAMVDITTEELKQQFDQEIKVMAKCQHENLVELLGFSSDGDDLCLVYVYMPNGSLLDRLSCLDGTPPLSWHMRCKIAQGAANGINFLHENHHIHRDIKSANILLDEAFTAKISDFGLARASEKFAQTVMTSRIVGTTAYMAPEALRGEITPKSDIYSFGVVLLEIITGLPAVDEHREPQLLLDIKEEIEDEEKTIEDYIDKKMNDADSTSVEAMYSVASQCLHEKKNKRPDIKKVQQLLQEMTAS
The note with it: at 1 µM.

In experiment [7] the target is T1, Interleukin-1 receptor-associated kinase 4 (Homo sapiens). The note with it: at 10 µM.
For experiment [8], the target named is Insulin receptor-related protein (Homo sapiens) (UniProt P14616). The note with it: at 1 µM.
The target is the same in experiment [9]. The note with it: at 10 µM.
Experiment [10] concerns the target T2, Tyrosine-protein kinase ITK/TSK (Homo sapiens) (UniProt Q08881).
T2 sequence (whole entry): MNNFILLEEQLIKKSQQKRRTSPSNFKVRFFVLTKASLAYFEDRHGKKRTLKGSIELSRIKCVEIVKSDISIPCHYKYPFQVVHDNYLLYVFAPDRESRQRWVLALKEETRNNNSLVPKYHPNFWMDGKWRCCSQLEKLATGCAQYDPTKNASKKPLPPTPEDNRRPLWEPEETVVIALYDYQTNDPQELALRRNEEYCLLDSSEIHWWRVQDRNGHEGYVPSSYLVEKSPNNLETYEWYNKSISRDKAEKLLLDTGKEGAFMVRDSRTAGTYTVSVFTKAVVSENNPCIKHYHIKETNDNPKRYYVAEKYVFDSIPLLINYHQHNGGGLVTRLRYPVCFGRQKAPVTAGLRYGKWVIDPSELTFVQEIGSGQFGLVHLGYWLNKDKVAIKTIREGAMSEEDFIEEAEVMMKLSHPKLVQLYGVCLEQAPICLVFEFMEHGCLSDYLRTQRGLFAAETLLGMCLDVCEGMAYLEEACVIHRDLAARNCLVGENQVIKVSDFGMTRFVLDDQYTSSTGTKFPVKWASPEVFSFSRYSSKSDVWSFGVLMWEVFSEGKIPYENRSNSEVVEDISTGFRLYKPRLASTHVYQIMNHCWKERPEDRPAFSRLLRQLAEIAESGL
The note with it: at 1 µM.

Experiment [11] has as its target T2, Tyrosine-protein kinase ITK/TSK (Homo sapiens). The note with it: at 10 µM.
The target of experiment [12] is Tyrosine-protein kinase JAK2 (Homo sapiens) (UniProt O60674). The note with it: at 1 µM.
For experiment [13] the target is unchanged. The note with it: at 10 µM.
Experiment [14] deals with T3, Tyrosine-protein kinase JAK3 (Homo sapiens) (UniProt P52333).
T3 sequence (whole entry): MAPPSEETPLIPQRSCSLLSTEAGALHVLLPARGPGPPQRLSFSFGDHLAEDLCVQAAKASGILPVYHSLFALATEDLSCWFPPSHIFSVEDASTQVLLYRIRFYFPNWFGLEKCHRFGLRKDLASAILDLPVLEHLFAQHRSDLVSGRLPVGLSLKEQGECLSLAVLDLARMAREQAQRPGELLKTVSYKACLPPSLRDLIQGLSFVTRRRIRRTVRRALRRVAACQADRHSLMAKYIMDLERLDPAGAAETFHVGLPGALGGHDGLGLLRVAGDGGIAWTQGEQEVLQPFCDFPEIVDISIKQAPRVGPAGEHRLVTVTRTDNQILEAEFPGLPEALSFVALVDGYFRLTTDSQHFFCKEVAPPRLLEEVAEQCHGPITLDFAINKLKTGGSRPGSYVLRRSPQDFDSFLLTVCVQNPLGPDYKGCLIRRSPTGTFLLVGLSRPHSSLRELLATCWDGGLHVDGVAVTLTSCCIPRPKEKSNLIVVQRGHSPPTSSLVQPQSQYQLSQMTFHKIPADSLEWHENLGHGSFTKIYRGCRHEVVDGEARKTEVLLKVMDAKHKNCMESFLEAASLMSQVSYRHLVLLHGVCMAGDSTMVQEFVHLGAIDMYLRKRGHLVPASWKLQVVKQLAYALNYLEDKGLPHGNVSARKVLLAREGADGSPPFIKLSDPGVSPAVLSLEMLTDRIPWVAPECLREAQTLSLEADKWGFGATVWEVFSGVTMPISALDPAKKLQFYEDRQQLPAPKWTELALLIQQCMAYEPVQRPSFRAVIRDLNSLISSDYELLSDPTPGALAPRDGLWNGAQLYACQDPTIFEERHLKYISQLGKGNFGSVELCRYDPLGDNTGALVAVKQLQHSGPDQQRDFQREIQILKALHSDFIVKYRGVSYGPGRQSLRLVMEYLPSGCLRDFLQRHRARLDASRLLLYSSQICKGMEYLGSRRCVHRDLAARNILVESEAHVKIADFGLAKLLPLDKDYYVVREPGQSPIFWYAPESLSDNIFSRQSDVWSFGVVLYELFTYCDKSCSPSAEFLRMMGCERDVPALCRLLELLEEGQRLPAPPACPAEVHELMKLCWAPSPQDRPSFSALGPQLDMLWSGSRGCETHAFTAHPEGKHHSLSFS
The following applies: at 1 µM.

The target of experiment [15] is T3, Tyrosine-protein kinase JAK3 (Homo sapiens). The following applies: at 10 µM.
Experiment [16] deals with Mitogen-activated protein kinase 8 (Homo sapiens) (UniProt P45983). The note with it: at 1 µM.
The target is the same in experiment [17]. The note with it: at 10 µM.
Experiment [18] deals with Mitogen-activated protein kinase 9 (Homo sapiens) (UniProt P45984). The following applies: at 1 µM.
The target is the same in experiment [19]. The following applies: at 10 µM.
For experiment [20], the target named is Mitogen-activated protein kinase 10 (Homo sapiens) (UniProt P53779). The following applies: at 1 µM.

Structures are written as SMILES.

Insulin receptor-related protein (Homo sapiens), sequence (P14616 27-742 limits assumed): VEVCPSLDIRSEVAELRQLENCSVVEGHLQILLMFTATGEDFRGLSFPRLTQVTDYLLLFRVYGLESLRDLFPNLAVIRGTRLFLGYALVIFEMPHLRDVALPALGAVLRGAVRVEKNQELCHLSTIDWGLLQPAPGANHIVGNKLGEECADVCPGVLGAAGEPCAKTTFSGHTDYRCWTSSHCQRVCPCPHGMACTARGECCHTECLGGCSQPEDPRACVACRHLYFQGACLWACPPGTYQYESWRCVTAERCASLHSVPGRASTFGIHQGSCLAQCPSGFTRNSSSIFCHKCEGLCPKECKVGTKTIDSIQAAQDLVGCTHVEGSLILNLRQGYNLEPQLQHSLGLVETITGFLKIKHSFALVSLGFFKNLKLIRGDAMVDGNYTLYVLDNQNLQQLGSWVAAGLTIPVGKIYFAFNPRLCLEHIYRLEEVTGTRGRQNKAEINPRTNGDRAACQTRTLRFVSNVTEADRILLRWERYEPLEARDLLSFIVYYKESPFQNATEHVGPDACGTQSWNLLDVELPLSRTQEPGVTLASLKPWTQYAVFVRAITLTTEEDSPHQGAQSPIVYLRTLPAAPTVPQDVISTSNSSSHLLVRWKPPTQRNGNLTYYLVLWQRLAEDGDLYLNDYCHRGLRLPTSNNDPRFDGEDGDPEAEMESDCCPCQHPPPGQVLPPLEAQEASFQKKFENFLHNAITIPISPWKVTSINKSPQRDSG
Insulin receptor-related protein (Homo sapiens), sequence (P14616 747-1297 limits assumed): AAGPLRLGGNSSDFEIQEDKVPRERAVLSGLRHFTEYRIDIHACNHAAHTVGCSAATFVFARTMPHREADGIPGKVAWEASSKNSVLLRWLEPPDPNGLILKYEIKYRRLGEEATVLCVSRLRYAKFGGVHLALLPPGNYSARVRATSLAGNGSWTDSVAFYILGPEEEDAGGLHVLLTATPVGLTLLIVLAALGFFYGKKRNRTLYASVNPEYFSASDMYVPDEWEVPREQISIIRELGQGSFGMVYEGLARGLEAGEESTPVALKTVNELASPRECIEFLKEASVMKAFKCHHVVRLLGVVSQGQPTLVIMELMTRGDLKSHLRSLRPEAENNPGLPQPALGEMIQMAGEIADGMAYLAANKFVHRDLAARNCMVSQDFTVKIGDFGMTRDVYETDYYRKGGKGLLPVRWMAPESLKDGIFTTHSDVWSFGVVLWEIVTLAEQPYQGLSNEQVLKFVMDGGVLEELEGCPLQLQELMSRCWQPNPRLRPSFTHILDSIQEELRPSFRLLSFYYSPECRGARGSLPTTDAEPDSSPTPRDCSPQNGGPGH
Interleukin-1 receptor-associated kinase 1 (Homo sapiens), sequence (P51617 whole entry, looked up): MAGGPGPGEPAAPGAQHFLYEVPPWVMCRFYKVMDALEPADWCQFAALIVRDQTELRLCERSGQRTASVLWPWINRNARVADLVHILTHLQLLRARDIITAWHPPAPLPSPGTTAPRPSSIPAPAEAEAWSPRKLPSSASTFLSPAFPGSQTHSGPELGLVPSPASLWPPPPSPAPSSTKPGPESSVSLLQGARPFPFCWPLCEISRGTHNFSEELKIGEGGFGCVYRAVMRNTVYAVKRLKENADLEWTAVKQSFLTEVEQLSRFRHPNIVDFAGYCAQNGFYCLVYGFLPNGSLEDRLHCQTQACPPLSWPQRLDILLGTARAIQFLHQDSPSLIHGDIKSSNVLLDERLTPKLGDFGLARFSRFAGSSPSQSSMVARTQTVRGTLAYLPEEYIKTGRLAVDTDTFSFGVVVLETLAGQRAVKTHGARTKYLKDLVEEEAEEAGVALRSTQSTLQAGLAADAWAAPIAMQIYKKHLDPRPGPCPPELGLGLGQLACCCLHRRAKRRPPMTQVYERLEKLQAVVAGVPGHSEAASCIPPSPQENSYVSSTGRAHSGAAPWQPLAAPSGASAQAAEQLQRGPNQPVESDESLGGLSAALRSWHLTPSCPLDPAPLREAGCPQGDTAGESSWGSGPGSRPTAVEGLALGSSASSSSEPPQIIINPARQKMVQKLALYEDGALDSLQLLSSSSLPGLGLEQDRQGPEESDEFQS
Insulin receptor (Homo sapiens), sequence (P06213 28-758 limits assumed): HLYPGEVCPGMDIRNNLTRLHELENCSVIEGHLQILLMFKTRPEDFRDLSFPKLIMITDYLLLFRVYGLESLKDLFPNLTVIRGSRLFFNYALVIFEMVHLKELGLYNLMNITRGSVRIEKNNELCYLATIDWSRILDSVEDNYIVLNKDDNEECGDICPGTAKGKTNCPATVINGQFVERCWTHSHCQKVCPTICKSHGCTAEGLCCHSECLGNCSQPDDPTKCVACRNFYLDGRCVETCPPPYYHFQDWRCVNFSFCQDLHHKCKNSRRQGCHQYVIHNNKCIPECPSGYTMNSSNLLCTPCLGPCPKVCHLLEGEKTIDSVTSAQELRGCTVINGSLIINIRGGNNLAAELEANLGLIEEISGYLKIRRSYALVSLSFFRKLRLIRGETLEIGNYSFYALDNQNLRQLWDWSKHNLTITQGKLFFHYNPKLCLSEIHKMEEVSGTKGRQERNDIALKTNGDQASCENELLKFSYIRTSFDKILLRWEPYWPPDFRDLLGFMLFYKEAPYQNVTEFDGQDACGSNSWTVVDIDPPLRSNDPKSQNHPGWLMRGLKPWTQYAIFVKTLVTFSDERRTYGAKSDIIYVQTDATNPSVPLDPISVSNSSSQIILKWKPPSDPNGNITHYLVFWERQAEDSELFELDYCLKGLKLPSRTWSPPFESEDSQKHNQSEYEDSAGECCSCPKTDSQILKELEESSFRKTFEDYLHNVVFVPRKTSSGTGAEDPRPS
Insulin receptor (Homo sapiens), sequence (P06213 763-1382 limits assumed): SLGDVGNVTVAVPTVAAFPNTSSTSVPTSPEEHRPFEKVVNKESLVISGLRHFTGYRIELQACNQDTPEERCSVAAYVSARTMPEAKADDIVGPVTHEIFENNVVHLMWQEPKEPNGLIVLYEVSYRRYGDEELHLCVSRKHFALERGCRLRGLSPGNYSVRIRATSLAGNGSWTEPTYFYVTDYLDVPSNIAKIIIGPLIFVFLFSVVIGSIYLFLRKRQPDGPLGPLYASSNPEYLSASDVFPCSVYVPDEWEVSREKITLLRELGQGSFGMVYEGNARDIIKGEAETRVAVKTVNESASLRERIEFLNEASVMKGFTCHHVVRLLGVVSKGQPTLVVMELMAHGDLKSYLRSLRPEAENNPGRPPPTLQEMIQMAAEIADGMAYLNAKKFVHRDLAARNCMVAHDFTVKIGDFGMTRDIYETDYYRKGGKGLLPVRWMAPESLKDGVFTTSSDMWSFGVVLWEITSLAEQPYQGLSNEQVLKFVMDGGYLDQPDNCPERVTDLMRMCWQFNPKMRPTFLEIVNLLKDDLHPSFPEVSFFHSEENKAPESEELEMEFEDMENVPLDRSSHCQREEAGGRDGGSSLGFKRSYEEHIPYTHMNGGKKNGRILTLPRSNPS
Mitogen-activated protein kinase 10 (Homo sapiens), sequence (P53779 whole entry): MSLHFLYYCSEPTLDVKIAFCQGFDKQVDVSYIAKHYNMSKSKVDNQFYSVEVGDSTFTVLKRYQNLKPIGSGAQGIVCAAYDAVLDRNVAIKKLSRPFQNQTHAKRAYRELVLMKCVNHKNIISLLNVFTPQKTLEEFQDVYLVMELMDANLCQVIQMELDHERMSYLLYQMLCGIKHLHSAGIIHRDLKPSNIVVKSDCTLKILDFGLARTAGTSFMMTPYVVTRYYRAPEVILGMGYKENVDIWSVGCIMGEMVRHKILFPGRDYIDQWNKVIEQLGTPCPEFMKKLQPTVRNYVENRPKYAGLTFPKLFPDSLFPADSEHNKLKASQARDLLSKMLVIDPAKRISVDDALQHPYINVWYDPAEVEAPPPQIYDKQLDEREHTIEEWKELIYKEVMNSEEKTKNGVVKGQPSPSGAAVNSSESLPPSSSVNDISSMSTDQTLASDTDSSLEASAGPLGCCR
Mitogen-activated protein kinase 9 (Homo sapiens), sequence (P45984 whole entry, looked up): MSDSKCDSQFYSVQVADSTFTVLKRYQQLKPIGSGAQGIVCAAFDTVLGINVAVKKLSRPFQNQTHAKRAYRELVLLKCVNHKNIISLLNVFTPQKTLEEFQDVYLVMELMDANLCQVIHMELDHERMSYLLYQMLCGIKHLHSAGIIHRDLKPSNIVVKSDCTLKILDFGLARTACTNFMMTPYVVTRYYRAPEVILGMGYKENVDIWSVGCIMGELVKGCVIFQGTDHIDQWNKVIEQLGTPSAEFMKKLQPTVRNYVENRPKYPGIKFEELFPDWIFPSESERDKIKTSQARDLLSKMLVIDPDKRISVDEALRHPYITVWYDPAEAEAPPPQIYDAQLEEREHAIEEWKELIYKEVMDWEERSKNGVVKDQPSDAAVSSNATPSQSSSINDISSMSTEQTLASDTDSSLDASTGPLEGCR
Mitogen-activated protein kinase 8 (Homo sapiens), sequence (P45983 whole entry): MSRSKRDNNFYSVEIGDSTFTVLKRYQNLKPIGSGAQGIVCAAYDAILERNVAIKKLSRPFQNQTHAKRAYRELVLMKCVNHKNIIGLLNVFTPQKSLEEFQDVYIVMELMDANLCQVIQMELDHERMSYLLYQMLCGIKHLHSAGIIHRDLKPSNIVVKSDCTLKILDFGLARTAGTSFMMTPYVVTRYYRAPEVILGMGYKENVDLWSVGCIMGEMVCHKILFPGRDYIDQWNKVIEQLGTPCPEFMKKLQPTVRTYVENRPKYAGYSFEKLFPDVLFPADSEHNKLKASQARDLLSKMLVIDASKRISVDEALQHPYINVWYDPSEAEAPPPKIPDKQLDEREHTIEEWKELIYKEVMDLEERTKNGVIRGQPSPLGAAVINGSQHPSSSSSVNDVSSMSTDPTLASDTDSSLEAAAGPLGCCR

Take `CC#CC(=O)Nc1cc2c(Nc3ccc(F)c(Cl)c3)ncnc2cn1`: the residual activity is 85% in experiment [1]; 103% in experiment [2]; 98% in experiment [3]; 94% in [4]; 73% in [5]; 103% in experiment [6]. Moreover, the residual activity worked out at 98% in experiment [7]; 127% in experiment [8]; 86% in experiment [9]; 100% in experiment [10]; 92% in experiment [11]; 96% in [12]. The residual activity in [13] was 97%; in experiment [14], 51%; in experiment [15], 59%; in experiment [16], 96%; in experiment [17], 72%; in [18], 103%. Moreover, the residual activity in experiment [19] worked out at 95%; in experiment [20] it was 76%.

Turning to `Ic1cccc(CSc2nnc(-c3ccncc3)o2)c1`, the residual activity was 82% in experiment [1]; 95% in [2]; 92% in [3]; 91% in experiment [4]; 94% in experiment [5]; 55% in experiment [6]. Further, the residual activity in experiment [7] stood at 41%; in [8], 112%; in [9], 101%; in [10], 93%; in [11] it was 95%; in experiment [12], 86%. Moreover, the residual activity in [13] came to 104%; in experiment [14], 102%; in experiment [15], 89%; in [16], 93%; in [17], 84%; in experiment [18] it was 90%. The residual activity in experiment [19] came out at 96%; in [20], 73%.

`Cn1cnc2cc3c(Nc4cccc(Br)c4)ncnc3cc21`: the residual activity in experiment [1] is 103%; in experiment [2], 102%; in experiment [3], 100%; in [4], 102%; in experiment [5], 73%; in experiment [6], 77%. Moreover, the residual activity in experiment [7] is 46%; in [8], 125%; in experiment [9] it was 78%; in experiment [10], 104%; in experiment [11], 87%; in experiment [12], 111%. Besides, the residual activity in experiment [13] was 99%; in [14], 102%; in [15] it was 108%; in [16], 98%; in experiment [17], 77%; in [18], 112%. Further, the residual activity in experiment [19] turned out to be 94%; in experiment [20], 54%.

In the case of `COc1cccc(-c2cc(=O)c3ccccc3o2)c1N`, the residual activity came out at 94% in experiment [1]; 96% in [2]; 92% in experiment [3]; 98% in [4]; 96% in experiment [5]; 109% in experiment [6]. For the same molecule, the residual activity in experiment [7] was found to be 94%; in experiment [8] it was 106%; in experiment [9], 91%; in experiment [10] it was 108%; in [11], 108%; in experiment [12] it was 111%. Moreover, the residual activity was found to be 107% in experiment [13]; 113% in [14]; 108% in experiment [15]; 106% in experiment [16]; 101% in experiment [17]; 102% in [18]. Besides, the residual activity in [19] amounted to 100%; in [20] it was 84%.

As to `CNc1cc2c(Nc3cccc(Br)c3)ncnc2cn1`, the residual activity is 48% in experiment [1]; 96% in experiment [2]; 103% in experiment [3]; 95% in experiment [4]; 75% in experiment [5]; 96% in [6]. The residual activity in experiment [7] stood at 61%; in [8], 135%; in experiment [9] it was 71%; in experiment [10], 104%; in experiment [11] it was 87%; in [12], 70%. Further, the residual activity in [13] was 56%; in [14], 96%; in experiment [15], 78%; in experiment [16], 100%; in experiment [17], 97%; in [18] it was 98%. Moreover, the residual activity in experiment [19] stood at 92%; in experiment [20], 97%.

Consider `COc1cc2ncnc(N3CCN(C(=O)Nc4ccc(Oc5ccccc5)cc4)CC3)c2cc1OC`, for which the residual activity stood at 113% in experiment [1]; 98% in [2]; 97% in experiment [3]; 76% in [4]; 57% in [5]; 87% in [6]. The residual activity is 98% in [7]; 117% in [8]; 80% in experiment [9]; 88% in experiment [10]; 73% in [11]; 101% in experiment [12]. In addition, the residual activity was 118% in [13]; 97% in [14]; 124% in experiment [15]; 93% in experiment [16]; 75% in experiment [17]; 108% in [18]. Besides, the residual activity in experiment [19] was determined as 97%; in experiment [20], 85%.

As for `COc1cc2ncnc(Nc3ccc(O)c(Br)c3)c2cc1OC`, the residual activity in experiment [1] worked out at 76%; in experiment [2], 95%; in experiment [3] it was 91%; in experiment [4], 40%; in [5] it was 10%; in experiment [6], 44%. Also, the residual activity in experiment [7] worked out at 17%; in [8], 102%; in [9] it was 75%; in experiment [10], 89%; in experiment [11], 71%; in experiment [12], 102%. Moreover, the residual activity was 55% in experiment [13]; 93% in [14]; 57% in experiment [15]; 96% in experiment [16]; 54% in experiment [17]; 99% in experiment [18]. The residual activity in [19] is 78%; in experiment [20], 51%.
